# Data taken from PMC5540273 (PLoS ONE, 2017).
# How the values were obtained:
# [1] = system: AAK1; conditions: concentration: 1 μM, replicates: in singlicate; n = 1
# [2] = system: ABL1-nonphosphorylated; conditions: concentration: 1 μM, replicates: in singlicate; n = 1
# [3] = system: ABL1-phosphorylated; conditions: concentration: 1 μM, replicates: in singlicate; n = 1
# [4] = system: ABL2; conditions: concentration: 1 μM, replicates: in singlicate; n = 1
# [5] = system: ACVR1B; conditions: concentration: 1 μM, replicates: in singlicate; n = 1
# [6] = system: ACVR1; conditions: concentration: 1 μM, replicates: in singlicate; n = 1
# [7] = system: ACVR2A; conditions: concentration: 1 μM, replicates: in singlicate; n = 1
# [8] = system: ACVR2B; conditions: concentration: 1 μM, replicates: in singlicate; n = 1
# [9] = system: ACVRL1; conditions: concentration: 1 μM, replicates: in singlicate; n = 1
# [10] = system: T1, ADCK3; conditions: concentration: 1 μM, replicates: in singlicate; n = 1
# T1 construct: gene CABC1
# [11] = system: ADCK4; conditions: concentration: 1 μM, replicates: in singlicate; n = 1
# [12] = system: AKT1; conditions: concentration: 1 μM, replicates: in singlicate; n = 1
# [13] = system: AKT2; conditions: concentration: 1 μM, replicates: in singlicate; n = 1
# [14] = system: T2, p38-alpha
# T2 construct: gene MAPK14
# [15] = system: ZAK
# 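Throughout, for %Inh: KINOMEscan kinase panel screen.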
# 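Throughout, for Kd: kd values determined as follow-up on hits from a single-replicate KINOMEscan panel screen.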
SMILES,%Inh [1] [%],%Inh [2] [%],%Inh [3] [%],%Inh [4] [%],%Inh [5] [%],%Inh [6] [%],%Inh [7] [%],%Inh [8] [%],%Inh [9] [%],%Inh [10] [%],%Inh [11] [%],%Inh [12] [%],%Inh [13] [%],Kd [14] [nM],Kd [15] [nM]
C[C@@H]1CCN(C(=O)CO)C[C@@H]1N(C)c1ncnc2[nH]ccc12,8,35,0,0,13,0,0,0,8,0,0,0,0,,
CCCc1ccc(S(=O)(=O)NC2CCN(c3ccnc(Nc4ccc(OC)cc4)n3)C2)cc1 (stereo not shown) [GSK1379737],0,0,0,14,0,0,0,0,0,0,66,0,0,,
CNc1nccc(-c2c(-c3ccc(F)cc3)ncn2C2CCN(C)CC2)n1 [SB-222903],0,34,6,0,0,0,0,0,0,0,22,0,2,53,
O=C(c1ccc(-c2cc(-c3c[nH]nc3-c3ccccn3)ccn2)cc1)N1CCCC1 [GW792479],12,74,59,0,77,0,11,22,0,27,0,2,0,,
CS(=O)(=O)CCNCc1nc(-c2ccc3ncnc(Nc4ccc(OCc5cccc(F)c5)c(Cl)c4)c3c2)cs1.Cl [GW583340],19,0,0,0,0,0,0,0,0,1,20,0,0,,> 10000
Cc1ccc(O)cc1Nc1cc(C(F)(F)F)nc2ccc(-c3ccncc3)cc12 [GW630823],0,21,7,14,0,11,0,0,0,10,0,5,1,,
CSc1ccc(NC2=C(c3ccccc3Cl)C(=O)NC2=O)cc1 [SB-342411],24,0,0,3,0,0,0,0,0,16,0,0,11,,
Cc1cc(N2CCC(NS(=O)(=O)c3ccc(F)cc3)CC2)nc(Nc2cccc(C#N)c2)n1.O=C(O)C(F)(F)F [GSK1653537],9,0,0,2,0,0,0,0,0,0,0,0,20,,
COc1cc2ncnc(Nc3ccc(OCc4ccccc4Br)c(Cl)c3)c2cc1OC.Cl [GI261590],15,0,0,16,0,0,0,4,0,22,37,0,5,,
COc1ccc(NC(=O)Nc2ccc(C)c(-c3ccc(C(=O)Nc4ccncc4)cc3)c2)cc1 [GSK1398475],2,0,2,12,0,43,0,0,0,19,34,0,0,,
COc1ccc(Nc2nccc(N3CCC(NC(=O)Nc4ccc5c(c4)OCO5)C3)n2)cc1 (stereo not shown) [GSK1379745],3,0,0,18,0,1,0,5,0,17,41,0,7,,
OCCOCCn1ccc2ncnc(Nc3ccc(Oc4cccc(Cl)c4)c(Cl)c3)c21,0,24,0,0,0,0,8,0,0,2,0,0,0,,
Cn1ccc2ncnc(Oc3ccc(NC(=O)Nc4cccnc4)c(Cl)c3)c21,19,23,0,11,0,0,0,0,0,0,0,0,8,,
CS(=O)(=O)CCNCc1ccc(-c2ccc3ncnc(Nc4ccc(OCc5ccccc5)c(Cl)c4)c3c2)o1.Cl [GW574783],13,0,0,0,0,2,4,22,0,23,20,46,21,,
